Assay outcomes (PubChem BioAssay)
PostGolgi ctrl: growth inhibition of yeast control strain, primary screen, counter-screen for post-Golgi transport modulator project; efflux-deficient yeast background strain, growth absorbance A615, 16 h; inhibition, % at 10 µM; 5% of 98,000 active
CYP2C19 act: human CYP2C19 activators, primary screen, biochemical, luminescence; recombinant CYP2C19, luciferin-H EGE luminescence; hits give high values; 0 = fully inhibited enzyme, 1 = untreated enzyme; 96,000 tested, under 10 active; Cytochrome P450 2C19 (Homo sapiens), P33261; activation factor at 5 µM;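 active = activation factor of at least 2 at 5 µM in the primary screen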;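 note: 0 = wells with 2.5 mM tranylcypromine and 1 = vehicle-only wells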
Target sequence (P33261 whole entry, looked up): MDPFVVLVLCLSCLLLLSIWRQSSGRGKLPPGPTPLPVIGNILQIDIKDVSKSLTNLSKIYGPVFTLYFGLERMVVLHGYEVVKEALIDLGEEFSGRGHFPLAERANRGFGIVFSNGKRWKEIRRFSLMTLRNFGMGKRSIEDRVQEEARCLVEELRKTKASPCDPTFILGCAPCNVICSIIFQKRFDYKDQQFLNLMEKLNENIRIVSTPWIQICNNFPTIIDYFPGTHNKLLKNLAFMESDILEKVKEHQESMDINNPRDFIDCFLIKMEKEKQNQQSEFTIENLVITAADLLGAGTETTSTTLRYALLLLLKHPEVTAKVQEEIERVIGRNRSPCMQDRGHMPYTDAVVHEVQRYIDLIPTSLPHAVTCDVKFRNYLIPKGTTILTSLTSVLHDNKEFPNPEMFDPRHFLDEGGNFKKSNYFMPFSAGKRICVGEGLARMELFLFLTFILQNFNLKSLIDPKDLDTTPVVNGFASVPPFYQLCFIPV
CYP2C9 inh: blockers of cytochrome P450 2C9 activity – biochemical, luminescence, ADME assay, primary screen | P11712 | CYP2C9 Supersomes, luciferin-H conversion | inhibition, % at 5 µM | 20% of 96,000 active;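 active = blocking of liver enzyme CYP2C9 beyond about 50% at 5 µM, limit read from the data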
CYP2C19 inh: blockers of cytochrome P450 2C19 activity – biochemical, luminescence, ADME assay, primary screen | P33261 | CYP2C19 Supersomes, luciferin-H EGE luminescence, 30 min | inhibition, % at 5 µM | 21% of 96,000 active | AID 778, 2007;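 active = CYP2C19 inhibition above a set limit at 5 µM in the primary screen, cut at about 50% in these data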;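 note: plate controls were negative control wells for no effect and 2.5 mM tranylcypromine positive control for full effect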
CYP2C9 act: human CYP2C9 activators, primary screen, biochemical, luminescence. Cytochrome P450 2C9 (Homo sapiens), P11712. recombinant CYP2C9, luciferin-H conversion; hits give high values; factor 1 = untreated enzyme, 0 = blocked. activation factor at 5 µM. 1.4% of 96,000 active. AID 1024, 2008;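 active = activation factor of 2 or more for CYP2C9 at a 5 µM dose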;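 note: 0 = sulfaphenazole-blocked wells and 1 = vehicle-only wells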
PostGolgi yeast: phenotypic screen on post-Golgi transport, primary screen. post-Golgi transport phenotypic cell assay. 0.9% of 98,000 active. inhibition, % at 10 µM. AID 739, 2007;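 note: yeast cells grown in 1536-well plates; yeast grown about 18 h at 30C before absorbance read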
Numbers without * were called inactive. In the library only some 32% were active in any assay of this set; here they are far more common. Cut-off read from the data, not from the text of the source, unless noted: active = inhibition above about 30%; inactive = the rest.

What do the screens show for `O=C(c1ccccc1F)N1CCN(S(=O)(=O)c2ccc(S(=O)(=O)N3CCCCC3)cc2)CC1`?
PostGolgi ctrl: 9; CYP2C19 act: 0.2; CYP2C9 inh: 9; CYP2C19 inh: 80*; CYP2C9 act: 0.9; PostGolgi yeast: 0

Results for COC(=O)C1C(O)=C(C=NCc2ccccc2)C(=O)CC1(C)C (stereo unspecified) ?
PostGolgi ctrl: -6; CYP2C19 act: 0.8; CYP2C9 inh: 12; CYP2C19 inh: 16; CYP2C9 act: 0.9; PostGolgi yeast: 5

What do the screens show for `CCC1(N(C(C)=O)c2ccc(OC)cc2)C(=O)c2ccccc2C1=O`?
PostGolgi ctrl: 6; CYP2C19 act: 0.9; CYP2C9 inh: -18; CYP2C19 inh: 6; CYP2C9 act: 1.2; PostGolgi yeast: -9

What do the screens show for `CCOC(=O)CNc1nc(-c2ccncc2)nc2ccccc12`?
PostGolgi ctrl: -1; CYP2C19 act: 0.5; CYP2C9 inh: 58*; CYP2C19 inh: 48; CYP2C9 act: 0.4; PostGolgi yeast: 1

How did C=C(C)COc1ccc(-c2ncncc2Oc2ccc(OC)cc2)c(O)c1 do in these assays?
PostGolgi ctrl: 19; CYP2C19 act: 0.1; CYP2C9 inh: 98*; CYP2C19 inh: 92*; CYP2C9 act: 0; PostGolgi yeast: 66*

Results for COc1ccc2[nH]c(C)c(C(=O)CN3CCN(C/C=C/c4ccccc4)CC3)c2c1 ?
PostGolgi ctrl: 8; CYP2C19 act: 0.9; CYP2C9 inh: 54*; CYP2C19 inh: 11; CYP2C9 act: 0.5; PostGolgi yeast: 7

How did O=C(CC1(O)C(=O)N(Cc2ccc3c(c2)OCO3)c2ccccc21)c1ccccc1 (stereo unspecified) do in these assays?
PostGolgi ctrl: 5; CYP2C19 act: 0.5; CYP2C9 inh: 3; CYP2C19 inh: 48; CYP2C9 act: 1; PostGolgi yeast: 4

Results for COc1ccc2[nH]c(=O)c(CN(CCCN(C)C)C(=O)Nc3ccc(F)cc3)cc2c1 ?
PostGolgi ctrl: 10; CYP2C19 act: 0.8; CYP2C9 inh: -5; CYP2C19 inh: 16; CYP2C9 act: 1.1; PostGolgi yeast: 2

Results for c1ccc(Cc2nnc3sc(-c4ccc5c(c4)OCCO5)nn23)cc1 ?
PostGolgi ctrl: 23; CYP2C19 act: 0.4; CYP2C9 inh: 76*; CYP2C19 inh: 58*; CYP2C9 act: 0.2; PostGolgi yeast: -7

Results for Cc1nnc(NC(=O)CSc2cn(Cc3ccccc3)c3ccccc23)s1 ?
PostGolgi ctrl: 10; CYP2C19 act: 1; CYP2C9 inh: -9; CYP2C19 inh: -1; CYP2C9 act: 1.1; PostGolgi yeast: -7

Results for CC1=C(C(N)=O)C(c2ccccc2F)NC(=O)N1 (stereo unspecified) ?
PostGolgi ctrl: -7; CYP2C19 act: 1; CYP2C9 inh: 53*; CYP2C19 inh: -4; CYP2C9 act: 0.5; PostGolgi yeast: 23

Results for O=C(Nc1cccc(Cl)c1)N1CCSc2cc(Cl)ccc21 ?
PostGolgi ctrl: 11; CYP2C19 act: 1.1; CYP2C9 inh: 6; CYP2C19 inh: -6; CYP2C9 act: 0.9; PostGolgi yeast: 0

What do the screens show for `Cc1cc(C)n2c3c(c(C#N)c2n1)CC(C)(C)OC3`?
PostGolgi ctrl: -4; CYP2C19 act: 0.9; CYP2C9 inh: 10; CYP2C19 inh: 5; CYP2C9 act: 0.9; PostGolgi yeast: 4

How did COC(=O)CN1CCN(C(=O)c2ccc(F)cc2)c2ccccc2C1 do in these assays?
PostGolgi ctrl: 7; CYP2C19 act: 0.5; CYP2C9 inh: 1; CYP2C19 inh: 53*; CYP2C9 act: 1; PostGolgi yeast: 0

Results for CC1(C)CC2CC(C)(CN2C(=O)COC(=O)Cn2[nH]c(=O)c3ccccc3c2=O)C1 (stereo unspecified) ?
PostGolgi ctrl: -13; CYP2C19 act: 0.7; CYP2C9 inh: 26; CYP2C19 inh: 32; CYP2C9 act: 0.7; PostGolgi yeast: -2

How did Cc1ccc(N2C(N)=NC(N)=NC23CCCC3)c(C)c1 do in these assays?
PostGolgi ctrl: 18; CYP2C19 act: 1.2; CYP2C9 inh: 5; CYP2C19 inh: -19; CYP2C9 act: 1; PostGolgi yeast: 5

How did Cn1c(Cl)cnc1C(O)c1ccccc1 (stereo unspecified) do in these assays?
PostGolgi ctrl: -2; CYP2C19 act: 0.9; CYP2C9 inh: 8; CYP2C19 inh: 12; CYP2C9 act: 0.9; PostGolgi yeast: 2

Results for Cc1cccc(NC(=O)Cn2cnc3c(cnn3-c3ccc(F)cc3)c2=O)c1C ?
PostGolgi ctrl: 46*; CYP2C19 act: 1.2; CYP2C9 inh: -5; CYP2C19 inh: -19; CYP2C9 act: 1; PostGolgi yeast: -5

Results for CN(CC(=O)O/N=C(\N)c1ccc([N+](=O)[O-])cc1)S(=O)(=O)c1ccc2ccccc2c1 ?
PostGolgi ctrl: 29; CYP2C19 act: 0.9; CYP2C9 inh: -133; CYP2C19 inh: 10; CYP2C9 act: 2.3*; PostGolgi yeast: 10

How did COc1ccc(C(CNC(=O)CCOc2ccccc2)N(C)C)cc1 (stereo unspecified) do in these assays?
PostGolgi ctrl: -5; CYP2C19 act: 0.5; CYP2C9 inh: 15; CYP2C19 inh: 55*; CYP2C9 act: 0.8; PostGolgi yeast: 11

How did COCCn1c(SCC(=O)Nc2ccc(Cl)cn2)nc2ccccc21 do in these assays?
PostGolgi ctrl: 10; CYP2C19 act: 0.1; CYP2C9 inh: -24; CYP2C19 inh: 90*; CYP2C9 act: 1.2; PostGolgi yeast: -1

Results for COc1ccc(CC(=O)Nc2nncs2)cc1OC ?
PostGolgi ctrl: 18; CYP2C19 act: 1.1; CYP2C9 inh: -14; CYP2C19 inh: -9; CYP2C9 act: 1.1; PostGolgi yeast: -1

How did CC(C)NC(=O)C1CCN(C(=O)c2cc3sccc3n2Cc2ccc(F)cc2)CC1 do in these assays?
PostGolgi ctrl: 4; CYP2C19 act: 0.4; CYP2C9 inh: 72*; CYP2C19 inh: 56*; CYP2C9 act: 0.3; PostGolgi yeast: -1

How did Cc1ccc(NC(=O)CN(C)C(=O)CSc2nc3ccccc3o2)cc1 do in these assays?
PostGolgi ctrl: 10; CYP2C19 act: 0.8; CYP2C9 inh: 32; CYP2C19 inh: 22; CYP2C9 act: 0.7; PostGolgi yeast: 2

What do the screens show for `COc1ccc(NC(=O)N2CCOCC2)cc1OC`?
PostGolgi ctrl: 5; CYP2C19 act: 1; CYP2C9 inh: 2; CYP2C19 inh: -4; CYP2C9 act: 1; PostGolgi yeast: 0

Results for Cc1ccc(OCCCC(=O)Nc2ccc(N3CCOCC3)cc2)c(C)c1 ?
PostGolgi ctrl: -1; CYP2C19 act: 1.1; CYP2C9 inh: -3; CYP2C19 inh: -5; CYP2C9 act: 1; PostGolgi yeast: 9

Results for CC(=O)OCCCN1c2ccccc2Nc2nnc(-c3ccccc3)cc21 ?
PostGolgi ctrl: 11; CYP2C19 act: 0.4; CYP2C19 inh: 61*; PostGolgi yeast: -6

What do the screens show for `Cc1nn(Cc2c(Cl)cccc2Cl)c(C)c1NC(=O)c1sc2ccccc2c1Cl`?
PostGolgi ctrl: 13; CYP2C19 act: 0.7; CYP2C9 inh: 28; CYP2C19 inh: 35; CYP2C9 act: 0.7; PostGolgi yeast: -13
